In general, AC50 refers to the concentration giving half of the maximal activity seen.

From PubChem BioAssay (EPA / NIEHS) come the findings set out here.

Read-out in test [1]: E-selectin (Homo sapiens) (UniProt P16581)
The experiment in a line: BSK_SAg_Eselectin: BioMAP Diversity Plus: SAg Assay for Eselectin Biomarker Activity (AID 2283091). Conditions: primary human HUVEC with PBMC; actives raise or lower the signal. A digest of the protocol:
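Endpoint values derive from bidirectional fitting relative to DMSO, using ELISA-measured E-selectin in a human vascular co-culture (umbilical vein endothelium plus PBMC) sampled 24 h after dosing.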

Test [2] can be described thus: BSK_SAg_PBMCCytotoxicity: PBMC Cytotoxicity Assessment in the BioMAP Diversity Plus: SAg Assay (AID 2283093).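 Further: PBMC viability measured as Alamar Blue reduction fluorescence at 546/580 nm; fitted both ways against DMSO so a hit may be loss or gain of signal.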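 On AC50: PBMC superantigen activated with SEB plus TSST-1 one hour after compound addition.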 As to conditions: primary human HUVEC with PBMC. A digest of the protocol:
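HUVEC/PBMC co-culture; PBMC exposed to chemical 1 h before SEB and TSST-1 activation (20 ng/mL each), incubated 90 h, then Alamar Blue 6 h, fluorescence 546/580 nm. Bidirectional fit versus DMSO baseline.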

Read-out in test [3]: Interleukin-8 (IL8), CXCL8 (gene 3576)
The test can be described thus: BSK_SAg_IL8: BioMAP Diversity Plus: SAg Assay for Interleukin-8 (IL8) Biomarker Activity (AID 2283094). Conditions: primary human HUVEC with PBMC; actives raise or lower the signal. In outline: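 Human umbilical vein endothelial cells co-cultured with peripheral blood mononuclear cells; IL-8 measured by ELISA 24 h after chemical dosing. Bidirectional concentration-response fitting used DMSO as negative control and activity baseline.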

A short description of test [4]: BSK_SAg_Proliferation: Cell Proliferation Assessment in the BioMAP Diversity Plus: SAg Assay (AID 2283095).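 Further: relative cell number as total protein by SRB absorbance in sub-confluent culture.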 As to conditions: primary human HUVEC with PBMC. A digest of the protocol:
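Human umbilical vein endothelial cells co-cultured with peripheral blood mononuclear cells; total protein measured by sulforhodamine B staining (0.1% SRB after 10% TCA fixation), absorbance at 560 nm, at 96 h. Bidirectional fit against DMSO baseline.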

Test [5] can be described thus: BSK_SAg_SRB: Viability Assessment in the BioMAP Diversity Plus: SAg Assay (AID 2283096).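 Further: cells read one day after compound addition; hits may be either gain or loss of signal compared with DMSO.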 As to conditions: primary human HUVEC with PBMC. In outline: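 Human umbilical vein endothelial cells co-cultured with PBMC, read 24 h after compound dosing. Total protein measured by sulforhodamine B staining (0.1% SRB after 10% TCA fixation, absorbance 560 nm); bidirectional fit versus DMSO baseline.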

Read-out in test [6]: Monokine induced gamma interferon (MIG), CXCL9 (gene 4283)
The test can be described thus: BSK_SAg_MIG: BioMAP Diversity Plus: SAg Assay for Monokine induced gamma interferon (MIG) Biomarker Activity (AID 2283092). As to conditions: primary human HUVEC with PBMC; actives raise or lower the signal. In outline:
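HUVEC plus human PBMC co-culture, chemicals dosed and MIG (CXCL9) quantified by ELISA at 24 h. Bidirectional curve fitting against DMSO as negative control and baseline, so both gain and loss of signal count as activity.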

The target in test [7] is human Beta-secretase (BACE), BACE1 (gene 23621) (UniProt P56817). The test can be described thus: NVS_ENZ_hBACE: NovaScreen (NVS) Enzymatic Assay for human Beta-secretase (BACE) (AID 2283140; active means hit-call score of the fitted dose curve at least 0.9, where 1 is the maximum;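 further: hits are inhibitors that reduce fluorescent substrate signal versus DMSO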). In outline: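 Cell-free fluorescence-intensity assay of recombinant BACE1 expressed in SF9 cells, read 1 hour after dosing. Loss of signal indicates reduced protease activity, fitted relative to DMSO negative control. Primary screen at 25 uM in duplicate; actives followed in concentration series.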
Chain of human Beta-secretase (BACE), BACE1 (gene 23621) (P56817 whole entry, looked up): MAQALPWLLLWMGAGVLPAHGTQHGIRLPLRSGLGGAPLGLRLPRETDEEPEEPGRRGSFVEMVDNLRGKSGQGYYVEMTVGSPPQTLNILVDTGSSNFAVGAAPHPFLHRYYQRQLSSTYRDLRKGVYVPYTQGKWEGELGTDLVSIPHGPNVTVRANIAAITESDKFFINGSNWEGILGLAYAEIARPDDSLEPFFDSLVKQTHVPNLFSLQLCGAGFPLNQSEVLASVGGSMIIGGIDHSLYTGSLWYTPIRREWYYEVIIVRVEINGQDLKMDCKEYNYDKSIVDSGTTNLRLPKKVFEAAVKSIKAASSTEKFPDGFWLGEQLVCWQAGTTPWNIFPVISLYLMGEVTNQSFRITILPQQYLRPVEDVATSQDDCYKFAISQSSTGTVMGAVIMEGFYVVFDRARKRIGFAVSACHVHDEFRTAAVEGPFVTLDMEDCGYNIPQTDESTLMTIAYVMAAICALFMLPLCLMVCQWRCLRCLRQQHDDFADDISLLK

Test [8] deals with human Matrix Metalloproteinase-9 (MMP9), MMP9 (gene 4318) (UniProt P14780). The experiment in a line: NVS_ENZ_hMMP9: NovaScreen (NVS) Enzymatic Assay for human Matrix Metalloproteinase-9 (MMP9) (AID 2283190; active means hit-call score of the fitted dose curve at least 0.9, where 1 is the maximum;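 further: cell-free recombinant MMP9 protease activity read by fluorescent substrate signal; active means inhibition seen as loss of fluorescence signal versus DMSO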). A digest of the protocol:
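Cell-free recombinant MMP9 enzyme activity measured by fluorescence intensity 1 h after dosing. Primary screen in duplicate at 25 uM, actives followed in concentration series; loss of signal relative to DMSO.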

For test [9], the target named is human CYP2D6, CYP2D6 (gene 1565) (UniProt P10635). The experiment in a line: NVS_ADME_hCYP2D6: NovaScreen (NVS) CYP450-related Enzyme Activity (ADME) Assay for human CYP2D6 (AID 2283107; active means hit-call score of the fitted dose curve at least 0.9, where 1 is the maximum). In outline: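 Biochemical fluorescence assay, insect-cell-derived enzyme. Read at 1 h; inhibition taken from loss of signal against acetonitrile. Screened at 10 uM in duplicate, with concentration series for actives.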
Chain of human CYP2D6, CYP2D6 (gene 1565) (P10635 whole entry, looked up): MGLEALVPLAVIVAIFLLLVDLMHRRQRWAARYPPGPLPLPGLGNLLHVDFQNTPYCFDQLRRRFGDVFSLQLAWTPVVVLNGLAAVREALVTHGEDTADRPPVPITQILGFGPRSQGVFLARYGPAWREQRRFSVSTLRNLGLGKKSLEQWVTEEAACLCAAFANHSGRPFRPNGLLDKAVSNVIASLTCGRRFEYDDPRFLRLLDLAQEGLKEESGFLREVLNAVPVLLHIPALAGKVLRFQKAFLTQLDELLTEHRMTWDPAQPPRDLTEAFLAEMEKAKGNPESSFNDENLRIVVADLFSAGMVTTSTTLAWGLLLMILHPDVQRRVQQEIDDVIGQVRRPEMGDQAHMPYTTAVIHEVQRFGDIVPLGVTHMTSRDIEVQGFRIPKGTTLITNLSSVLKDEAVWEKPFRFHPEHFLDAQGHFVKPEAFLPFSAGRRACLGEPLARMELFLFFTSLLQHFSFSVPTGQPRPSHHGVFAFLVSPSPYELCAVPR

For test [10], the target named is human Esterase Plasma (ES), BCHE (gene 590) (UniProt P06276). The test can be described thus: NVS_ENZ_hES: NovaScreen (NVS) Enzymatic Assay for human Esterase Plasma (ES) (AID 2283157; active means hit-call score of the fitted dose curve at least 0.9, where 1 is the maximum). In outline:
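Esterase from human plasma, cell-free, colorimetric absorbance read 0.25 h after dosing. Screened at 25 uM in duplicate, with threshold-passing chemicals run in concentration-response up to 50 uM; loss of signal fitted versus DMSO.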

Test [11] has as its target human Protein Tyrosine Phosphatase Non-receptor Type 6 (PTPN6), PTPN6 (gene 5777) (UniProt P29350). The test can be described thus: NVS_ENZ_hPTPN6: NovaScreen (NVS) Enzymatic Assay for human Protein Tyrosine Phosphatase Non-receptor Type 6 (PTPN6) (AID 2283210; active means hit-call score of the fitted dose curve at least 0.9, where 1 is the maximum). In outline:
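Cell-free assay with recombinant PTPN6 expressed in SF9 cells, fluorescent substrate, product separated from substrate by electrophoretic mobility shift; read 1.33 hours after dosing. Primary screen in duplicate at 25 uM, actives retested in concentration series; DMSO baseline.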

The target of test [12] is human Vascular Endothelial Growth Factor Receptor 1 (VEGFR1), FLT1 (gene 2321) (UniProt P17948). The experiment in a line: NVS_ENZ_hVEGFR1: NovaScreen (NVS) Enzymatic Assay for human Vascular Endothelial Growth Factor Receptor 1 (VEGFR1) (AID 2283226; active means hit-call score of the fitted dose curve at least 0.9, where 1 is the maximum). In outline: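 Cell-free assay of recombinant human VEGFR1 kinase with substrate, measured 1 h after dosing; fluorescence with electrophoretic mobility-shift separation of substrate and product, referenced to DMSO; primary screen at 25 uM in duplicate, actives then run in concentration series.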
Chain of human Vascular Endothelial Growth Factor Receptor 1 (VEGFR1), FLT1 (gene 2321) (P17948 whole entry, looked up): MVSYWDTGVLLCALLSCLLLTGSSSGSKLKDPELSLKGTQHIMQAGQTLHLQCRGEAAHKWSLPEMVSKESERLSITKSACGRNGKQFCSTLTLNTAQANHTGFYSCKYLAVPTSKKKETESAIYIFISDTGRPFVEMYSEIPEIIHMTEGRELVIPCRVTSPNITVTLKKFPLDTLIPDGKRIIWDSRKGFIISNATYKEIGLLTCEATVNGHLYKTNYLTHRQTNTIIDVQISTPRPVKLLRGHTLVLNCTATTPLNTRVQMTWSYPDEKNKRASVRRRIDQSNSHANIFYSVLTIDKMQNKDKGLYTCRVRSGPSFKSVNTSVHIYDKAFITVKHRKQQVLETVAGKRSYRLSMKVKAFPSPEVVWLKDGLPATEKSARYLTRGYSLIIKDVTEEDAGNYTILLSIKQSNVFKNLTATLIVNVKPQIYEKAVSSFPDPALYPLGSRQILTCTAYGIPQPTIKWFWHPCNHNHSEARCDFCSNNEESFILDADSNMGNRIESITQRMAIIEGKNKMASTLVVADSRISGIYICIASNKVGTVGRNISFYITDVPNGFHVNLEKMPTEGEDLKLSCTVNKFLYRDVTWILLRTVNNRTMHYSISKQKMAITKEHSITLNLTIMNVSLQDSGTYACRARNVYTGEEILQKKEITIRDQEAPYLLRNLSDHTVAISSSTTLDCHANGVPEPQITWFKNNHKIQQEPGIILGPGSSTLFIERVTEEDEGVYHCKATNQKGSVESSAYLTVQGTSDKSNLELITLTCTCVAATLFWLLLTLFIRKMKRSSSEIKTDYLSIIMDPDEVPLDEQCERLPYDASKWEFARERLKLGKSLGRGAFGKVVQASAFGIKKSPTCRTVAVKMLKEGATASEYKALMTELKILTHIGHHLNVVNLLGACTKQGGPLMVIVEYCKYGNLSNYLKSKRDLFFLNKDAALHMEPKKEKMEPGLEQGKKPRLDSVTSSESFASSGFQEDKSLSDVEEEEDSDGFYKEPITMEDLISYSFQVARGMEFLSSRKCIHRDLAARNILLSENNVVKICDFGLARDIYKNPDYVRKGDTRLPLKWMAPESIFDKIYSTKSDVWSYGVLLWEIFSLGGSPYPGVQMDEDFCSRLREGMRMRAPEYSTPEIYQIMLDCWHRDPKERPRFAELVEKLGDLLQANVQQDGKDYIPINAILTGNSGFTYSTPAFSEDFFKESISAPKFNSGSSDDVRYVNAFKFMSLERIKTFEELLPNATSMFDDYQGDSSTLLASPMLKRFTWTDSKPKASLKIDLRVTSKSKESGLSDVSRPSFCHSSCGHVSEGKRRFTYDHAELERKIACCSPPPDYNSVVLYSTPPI

Several values for one entry are separate records, joined by “and”; a condition that tells them apart may be missing. Equal values may be shown once. Inconclusive results are not listed. Some compounds were tested as several samples or in several runs, with calls that do not always agree. Activity calls are given as the source filed them. How the source made its calls, unless noted: active means hit-call score of the fitted dose curve at least 0.9, where 1 is the maximum; inactive means score below 0.9.

Chain of E-selectin (Homo sapiens) (P16581 whole entry, looked up): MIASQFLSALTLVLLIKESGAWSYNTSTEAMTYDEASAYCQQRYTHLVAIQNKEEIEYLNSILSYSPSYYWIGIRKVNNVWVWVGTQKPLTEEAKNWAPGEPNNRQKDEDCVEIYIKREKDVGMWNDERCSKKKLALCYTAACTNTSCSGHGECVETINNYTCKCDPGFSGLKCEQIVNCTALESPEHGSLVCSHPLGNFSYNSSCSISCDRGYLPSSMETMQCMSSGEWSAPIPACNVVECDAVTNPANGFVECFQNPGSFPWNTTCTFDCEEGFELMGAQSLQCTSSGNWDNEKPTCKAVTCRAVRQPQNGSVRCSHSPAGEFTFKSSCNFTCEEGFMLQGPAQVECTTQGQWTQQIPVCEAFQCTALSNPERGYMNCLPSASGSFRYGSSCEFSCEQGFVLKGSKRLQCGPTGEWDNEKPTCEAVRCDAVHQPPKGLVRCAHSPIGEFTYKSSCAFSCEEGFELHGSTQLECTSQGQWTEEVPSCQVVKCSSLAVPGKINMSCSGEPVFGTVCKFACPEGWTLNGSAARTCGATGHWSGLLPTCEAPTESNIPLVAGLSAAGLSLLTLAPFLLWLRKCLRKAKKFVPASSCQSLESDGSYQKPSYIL
Chain of human Esterase Plasma (ES), BCHE (gene 590) (P06276 whole entry, looked up): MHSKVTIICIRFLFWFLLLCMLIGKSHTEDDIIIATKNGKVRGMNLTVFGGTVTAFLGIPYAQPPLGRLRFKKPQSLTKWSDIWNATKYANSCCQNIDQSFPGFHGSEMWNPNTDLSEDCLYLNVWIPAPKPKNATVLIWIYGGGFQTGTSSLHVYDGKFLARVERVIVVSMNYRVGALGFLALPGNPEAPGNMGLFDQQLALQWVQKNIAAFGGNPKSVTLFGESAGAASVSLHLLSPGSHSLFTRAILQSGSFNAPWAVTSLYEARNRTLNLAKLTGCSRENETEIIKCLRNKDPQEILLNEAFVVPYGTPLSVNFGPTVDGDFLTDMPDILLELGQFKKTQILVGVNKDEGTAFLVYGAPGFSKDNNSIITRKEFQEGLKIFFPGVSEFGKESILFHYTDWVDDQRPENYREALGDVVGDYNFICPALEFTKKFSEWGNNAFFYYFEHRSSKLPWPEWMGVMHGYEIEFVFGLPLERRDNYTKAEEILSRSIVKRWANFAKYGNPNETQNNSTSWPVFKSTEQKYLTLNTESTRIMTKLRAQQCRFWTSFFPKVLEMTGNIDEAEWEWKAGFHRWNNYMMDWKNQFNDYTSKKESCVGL
Chain of human Matrix Metalloproteinase-9 (MMP9), MMP9 (gene 4318) (P14780 whole entry, looked up): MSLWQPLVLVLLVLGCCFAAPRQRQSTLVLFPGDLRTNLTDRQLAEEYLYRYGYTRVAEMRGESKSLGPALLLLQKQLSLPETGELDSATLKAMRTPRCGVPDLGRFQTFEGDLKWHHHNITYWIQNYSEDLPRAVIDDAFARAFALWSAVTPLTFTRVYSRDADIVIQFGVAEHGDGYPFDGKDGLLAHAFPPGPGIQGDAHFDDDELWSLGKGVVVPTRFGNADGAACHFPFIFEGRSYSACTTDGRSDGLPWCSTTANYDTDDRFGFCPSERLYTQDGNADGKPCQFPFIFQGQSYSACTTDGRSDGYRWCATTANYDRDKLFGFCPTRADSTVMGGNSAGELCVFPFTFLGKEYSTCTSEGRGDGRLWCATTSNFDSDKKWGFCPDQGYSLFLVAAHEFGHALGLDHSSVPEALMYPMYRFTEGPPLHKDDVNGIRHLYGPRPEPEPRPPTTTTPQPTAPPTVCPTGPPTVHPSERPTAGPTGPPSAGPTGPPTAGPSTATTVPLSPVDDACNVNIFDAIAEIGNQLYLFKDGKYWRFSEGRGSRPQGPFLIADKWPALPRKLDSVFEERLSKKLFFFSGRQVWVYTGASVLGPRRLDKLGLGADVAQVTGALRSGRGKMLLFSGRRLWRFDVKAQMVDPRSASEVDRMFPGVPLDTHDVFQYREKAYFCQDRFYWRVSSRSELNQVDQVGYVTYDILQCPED
Chain of human Protein Tyrosine Phosphatase Non-receptor Type 6 (PTPN6), PTPN6 (gene 5777) (P29350 whole entry, looked up): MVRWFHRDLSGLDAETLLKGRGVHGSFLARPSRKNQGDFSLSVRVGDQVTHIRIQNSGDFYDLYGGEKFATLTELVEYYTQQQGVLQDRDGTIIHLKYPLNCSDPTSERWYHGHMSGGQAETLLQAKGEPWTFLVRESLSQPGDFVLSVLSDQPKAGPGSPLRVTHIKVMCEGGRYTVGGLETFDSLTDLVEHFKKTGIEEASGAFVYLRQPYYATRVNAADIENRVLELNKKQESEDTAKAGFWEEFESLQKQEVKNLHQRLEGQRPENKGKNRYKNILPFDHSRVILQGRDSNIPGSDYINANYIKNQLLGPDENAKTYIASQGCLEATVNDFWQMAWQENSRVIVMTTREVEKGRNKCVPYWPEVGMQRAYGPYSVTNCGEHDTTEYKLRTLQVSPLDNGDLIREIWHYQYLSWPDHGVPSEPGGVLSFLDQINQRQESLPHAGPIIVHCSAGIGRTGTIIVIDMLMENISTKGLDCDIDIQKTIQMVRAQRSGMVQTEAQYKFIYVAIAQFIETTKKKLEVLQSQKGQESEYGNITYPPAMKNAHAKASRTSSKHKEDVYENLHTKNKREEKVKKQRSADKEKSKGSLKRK

`O=[N+]([O-])c1cc(C(F)(F)F)ccc1Cl`: the result in [1], in test [2], in test [3], in [4] and in [5] was inactive.

Regarding `CC(C)(COC(=O)c1ccccc1)COC(=O)c1ccccc1`, the AC50 is 28.8 µM (active) in [1] and 20 µM (active) in [4]. The result in test [2], in test [3] and in [5] was inactive.

`NCCNCCN`: the result in test [1], in [2], in test [3], in test [4] and in test [5] was inactive.

For the compound `O=C(O)c1cn(-c2ccc(F)cc2)c2cc(N3CCNCC3)c(F)cc2c1=O`, the result in test [1], in test [6], in [2], in test [3], in [4] and in test [5] was inactive.

For the compound `N#Cc1ccc(CC(=NNC(=O)Nc2ccc(OC(F)(F)F)cc2)c2cccc(C(F)(F)F)c2)cc1`, the result in test [1], in test [2], in test [3], in [4] and in [5] was inactive.

Consider `CC(C)c1ccc(C(C)C)cc1`, for which the outcome in test [1], in test [6], in test [2], in [3], in test [4] and in [5] was inactive.

Regarding `Cc1cc(C2(c3cc(C)c(O)cc3C)OS(=O)(=O)c3ccccc32)c(C)cc1O`, the outcome in test [1], in test [6], in [2], in [3], in [4] and in [5] was inactive. In addition, in [2], the AC50 is 27.3 µM (active).

On to `CCCCC(CC)COC(=O)/C=C\C(=O)OCC(CC)CCCC` (stereo not given), for which the outcome in [1], in [2], in [3] and in test [5] was inactive. Further, the AC50 in test [4] was 20 µM (active).

Regarding `OC1OC[C@@H](O)[C@H](O)[C@H]1O` (stereo not given in full), the result in [1], in test [2], in [3], in test [4] and in test [5] was inactive.

In the case of `CCC(=O)OCc1ccccc1`, the result in test [1], in test [2], in test [3], in test [4] and in test [5] was inactive.

On to `C=C(C)C(=O)O[C@H]1C[C@@H]2CC[C@@]1(C)C2(C)C`, for which the AC50 in [1] was 34 µM (active); in test [6], 36.3 µM (active); in [2], 33.1 µM (active); in test [3], 35.3 µM (active); in [4], 30.7 µM (active); in test [5] it was 30.9 µM (active).

In the case of `O=C(O)c1cn(C2CC2)c2cc(N3CCNCC3)c(F)cc2c1=O`, the outcome in [1], in test [2], in test [3], in test [4] and in test [5] was inactive.

Take `O=C=NC1CCC(CC2CCC(N=C=O)CC2)CC1` (stereo not given): the result in test [1], in [6], in test [3] and in test [5] was inactive. The AC50 is 13.3 µM (active) in test [2], 33.5 µM (active) in test [4], 8.32 µM (active) in test [7] and 2.17 µM (active) in test [8].

`C[C@H]1C[C@@H]2[C@H]([C@@H](O)C[C@@]3(C)[C@H]2CC[C@]3(O)C(=O)CO)[C@@]2(C)C=CC(=O)C=C12`: the AC50 in test [1] is 3.1 µM (active) and 1.1 µM (active); in test [3] it was 4.3 µM (active) and 1.37 µM (active); in [4] it was 2.49 µM (active) and 6.67 µM (active). In addition, the result in test [2] and in test [5] was inactive.

Take `CCCCC(CC)COCCC#N` (stereo not given): the outcome in test [1], in test [6], in test [2], in test [4] and in test [5] was inactive. The half-maximal activity concentration (AC50) in [3] is 0.0801 µM (active).

Regarding `Nc1cc([N+](=O)[O-])ccc1O`, the result in [1], in test [2], in test [3], in test [4] and in test [5] was inactive.

With `CCCCCCCCCC=O`, in [1], the AC50 is 33.6 µM (active). Moreover, the outcome in [2], in [3], in test [4] and in [5] was inactive.

Turning to `Nc1ccc(F)c([N+](=O)[O-])c1`, the compound was called inactive in [9].

In the case of `O=C1OC2(c3cc(Br)c(O)c(Br)c3Oc3c2cc(Br)c(O)c3Br)c2c(Cl)c(Cl)c(Cl)c(Cl)c21`, the compound was called inactive in [10].

Turning to `CCn1c2ccccc2c2cc(N)ccc21`, the AC50 in [10] was 27.1 µM (active).

On to `O=C(O)c1ccc([N+](=O)[O-])cc1`, for which, in test [11], the compound was classed as inactive.

`c1ccc2c(c1)c1cccc3ccc4cccc2c4c31`: the call in [12] was inactive.

Take `COc1cc2ncnc(Nc3cccc(Cl)c3)c2cc1OC`: the AC50 in test [12] is 1.27 µM (active).
